Assay [1] deals with Serine/threonine-protein kinase 26 (Homo sapiens) (UniProt Q9P289). The note with it: at 1 µM.
For assay [2], the target named is Serine/threonine-protein kinase PAK 1 (Homo sapiens) (UniProt Q13153). The following applies: at 0.1 µM.
For assay [3] the target is unchanged. The note with it: at 1 µM.
Assay [4] concerns the target Serine/threonine-protein kinase PAK 2 (Homo sapiens) (UniProt Q13177). The note with it: at 0.1 µM.
The target is the same in assay [5]. The note with it: at 1 µM.
Assay [6] addresses Serine/threonine-protein kinase PAK 3 (Homo sapiens) (UniProt O75914). The following applies: at 0.1 µM.
For assay [7] the target is unchanged. The following applies: at 1 µM.
The target of assay [8] is Serine/threonine-protein kinase PAK 5 (Homo sapiens) (UniProt Q9P286). The note with it: at 0.1 µM.
For assay [9] the target is unchanged. The following applies: at 1 µM.
Assay [10] addresses Serine/threonine-protein kinase PAK 6 (Homo sapiens) (UniProt Q9NQU5). The note with it: at 0.1 µM.

Consider 16 compounds from ChEMBL document CHEMBL1961873, “Compounds: GSK PKIS; Assays: Nanosyn kinase panel” (2012).

Sequence of Serine/threonine-protein kinase 26 (Homo sapiens) (Q9P289 2-416 limits assumed): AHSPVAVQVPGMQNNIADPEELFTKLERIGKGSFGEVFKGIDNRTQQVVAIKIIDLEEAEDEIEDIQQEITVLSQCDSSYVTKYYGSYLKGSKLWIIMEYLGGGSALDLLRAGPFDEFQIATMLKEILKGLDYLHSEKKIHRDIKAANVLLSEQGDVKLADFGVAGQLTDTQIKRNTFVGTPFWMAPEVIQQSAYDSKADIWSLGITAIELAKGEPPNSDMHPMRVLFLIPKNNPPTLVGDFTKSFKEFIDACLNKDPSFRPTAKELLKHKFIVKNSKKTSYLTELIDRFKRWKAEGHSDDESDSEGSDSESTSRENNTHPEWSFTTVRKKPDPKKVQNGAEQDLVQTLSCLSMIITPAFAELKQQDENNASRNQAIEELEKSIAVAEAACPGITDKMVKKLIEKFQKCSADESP
Sequence of Serine/threonine-protein kinase PAK 2 (Homo sapiens) (Q13177 whole entry): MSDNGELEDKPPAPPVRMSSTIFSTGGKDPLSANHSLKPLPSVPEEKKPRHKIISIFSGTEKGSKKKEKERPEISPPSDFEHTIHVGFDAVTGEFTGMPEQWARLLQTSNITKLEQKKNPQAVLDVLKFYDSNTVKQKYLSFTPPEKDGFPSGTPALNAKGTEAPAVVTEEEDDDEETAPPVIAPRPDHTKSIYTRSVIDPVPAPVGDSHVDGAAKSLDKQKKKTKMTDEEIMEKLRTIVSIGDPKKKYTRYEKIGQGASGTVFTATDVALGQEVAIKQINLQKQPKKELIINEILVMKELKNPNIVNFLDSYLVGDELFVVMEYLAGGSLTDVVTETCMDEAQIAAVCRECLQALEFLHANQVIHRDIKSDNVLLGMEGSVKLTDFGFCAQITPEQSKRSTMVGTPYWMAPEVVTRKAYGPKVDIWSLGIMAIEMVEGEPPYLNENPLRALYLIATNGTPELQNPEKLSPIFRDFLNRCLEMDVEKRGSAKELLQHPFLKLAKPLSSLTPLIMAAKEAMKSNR
Sequence of Serine/threonine-protein kinase PAK 6 (Homo sapiens) (Q9NQU5 whole entry, looked up): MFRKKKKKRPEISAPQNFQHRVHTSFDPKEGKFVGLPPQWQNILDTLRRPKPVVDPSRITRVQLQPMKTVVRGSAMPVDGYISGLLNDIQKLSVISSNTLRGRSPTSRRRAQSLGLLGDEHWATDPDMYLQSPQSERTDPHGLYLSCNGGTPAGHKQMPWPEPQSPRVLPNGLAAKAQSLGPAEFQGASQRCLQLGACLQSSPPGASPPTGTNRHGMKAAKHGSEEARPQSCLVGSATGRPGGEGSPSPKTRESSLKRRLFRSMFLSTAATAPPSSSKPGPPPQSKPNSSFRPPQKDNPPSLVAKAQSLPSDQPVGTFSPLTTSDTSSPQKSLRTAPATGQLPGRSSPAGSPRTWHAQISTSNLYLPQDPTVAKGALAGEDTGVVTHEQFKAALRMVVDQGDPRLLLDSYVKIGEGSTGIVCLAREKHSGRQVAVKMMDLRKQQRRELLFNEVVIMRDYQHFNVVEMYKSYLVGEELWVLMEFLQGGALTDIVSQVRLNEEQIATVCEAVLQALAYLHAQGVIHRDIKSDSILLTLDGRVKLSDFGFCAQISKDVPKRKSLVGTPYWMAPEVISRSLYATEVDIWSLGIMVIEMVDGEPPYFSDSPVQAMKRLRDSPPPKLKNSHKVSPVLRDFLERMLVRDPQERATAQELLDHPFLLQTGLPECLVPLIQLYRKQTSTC
Sequence of Serine/threonine-protein kinase PAK 3 (Homo sapiens) (O75914 whole entry, looked up): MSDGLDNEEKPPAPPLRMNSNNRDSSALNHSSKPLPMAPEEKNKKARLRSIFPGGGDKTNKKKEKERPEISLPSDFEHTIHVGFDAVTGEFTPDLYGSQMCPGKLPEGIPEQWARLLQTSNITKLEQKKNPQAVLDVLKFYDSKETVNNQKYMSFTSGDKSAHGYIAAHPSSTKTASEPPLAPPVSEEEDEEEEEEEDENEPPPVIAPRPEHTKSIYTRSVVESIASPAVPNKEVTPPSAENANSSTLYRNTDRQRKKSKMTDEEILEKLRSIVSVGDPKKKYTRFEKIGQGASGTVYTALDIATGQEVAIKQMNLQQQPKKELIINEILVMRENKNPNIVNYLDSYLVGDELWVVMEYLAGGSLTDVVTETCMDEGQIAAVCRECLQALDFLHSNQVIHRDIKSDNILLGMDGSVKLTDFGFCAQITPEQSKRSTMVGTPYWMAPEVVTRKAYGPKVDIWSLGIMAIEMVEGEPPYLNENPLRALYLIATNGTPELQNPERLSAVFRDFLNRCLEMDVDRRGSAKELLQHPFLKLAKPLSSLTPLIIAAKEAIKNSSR
Sequence of Serine/threonine-protein kinase PAK 1 (Homo sapiens) (Q13153 whole entry): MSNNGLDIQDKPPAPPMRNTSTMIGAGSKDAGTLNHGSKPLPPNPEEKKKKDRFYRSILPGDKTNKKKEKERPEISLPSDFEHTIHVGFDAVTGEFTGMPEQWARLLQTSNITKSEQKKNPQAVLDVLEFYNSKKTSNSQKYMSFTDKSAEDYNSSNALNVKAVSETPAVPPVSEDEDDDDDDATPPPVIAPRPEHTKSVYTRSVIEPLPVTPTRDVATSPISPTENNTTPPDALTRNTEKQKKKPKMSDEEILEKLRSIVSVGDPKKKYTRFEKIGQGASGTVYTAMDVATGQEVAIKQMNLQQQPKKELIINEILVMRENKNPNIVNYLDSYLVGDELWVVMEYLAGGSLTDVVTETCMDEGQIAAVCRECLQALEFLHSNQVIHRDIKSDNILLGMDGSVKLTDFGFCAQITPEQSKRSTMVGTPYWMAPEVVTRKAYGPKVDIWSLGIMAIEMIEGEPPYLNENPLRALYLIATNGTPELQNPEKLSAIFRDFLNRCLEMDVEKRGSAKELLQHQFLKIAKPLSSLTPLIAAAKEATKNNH
Sequence of Serine/threonine-protein kinase PAK 5 (Homo sapiens) (Q9P286 whole entry, looked up): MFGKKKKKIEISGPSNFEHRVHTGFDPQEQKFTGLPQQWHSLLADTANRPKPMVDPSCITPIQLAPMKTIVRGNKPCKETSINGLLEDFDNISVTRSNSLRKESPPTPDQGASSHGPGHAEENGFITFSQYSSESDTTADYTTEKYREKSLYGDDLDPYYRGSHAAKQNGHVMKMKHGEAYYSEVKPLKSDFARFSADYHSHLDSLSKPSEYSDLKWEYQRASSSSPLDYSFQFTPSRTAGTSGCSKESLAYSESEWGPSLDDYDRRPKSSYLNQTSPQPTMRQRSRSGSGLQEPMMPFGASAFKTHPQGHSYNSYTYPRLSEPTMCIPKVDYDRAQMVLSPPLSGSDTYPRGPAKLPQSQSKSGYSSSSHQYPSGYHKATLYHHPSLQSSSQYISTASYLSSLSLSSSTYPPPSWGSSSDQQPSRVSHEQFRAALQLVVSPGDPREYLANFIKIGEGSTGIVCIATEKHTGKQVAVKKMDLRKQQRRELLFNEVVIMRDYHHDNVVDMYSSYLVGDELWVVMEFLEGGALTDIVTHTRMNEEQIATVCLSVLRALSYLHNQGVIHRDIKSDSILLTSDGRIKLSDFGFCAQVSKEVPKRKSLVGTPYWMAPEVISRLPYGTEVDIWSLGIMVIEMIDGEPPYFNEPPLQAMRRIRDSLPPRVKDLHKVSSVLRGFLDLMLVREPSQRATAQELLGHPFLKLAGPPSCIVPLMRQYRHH

For orientation: inhibition means the drop in the measured response relative to a control, in per cent. For the compound `CN1CCC(C(=O)Nc2n[nH]c3nnc(-c4ccccc4)cc23)CC1`, the inhibition in [1] was 1.63%; in assay [2], 10.6%; in assay [3], 7.32%; in assay [4], 1.19%; in assay [5] it was 2.25%; in assay [6] it was 5.86%. Besides, the inhibition in assay [7] was determined as 6.46%; in [8], 3.31%; in [9], 6.52%.

As to `COc1cc(C)c(NC(=O)CN(C)C)cc1Nc1nc(Nc2cccc(F)c2C(N)=O)c2cc[nH]c2n1`, the inhibition in assay [1] was -2.75%; in assay [2] it was 2.74%; in assay [3] it was 3.36%; in [4], 1.54%; in assay [5] it was 1.5%; in [6], 1.84%. Further, the inhibition is 2.37% in assay [7], -4.59% in assay [8], -5.11% in assay [9] and 5.11% in [10].

With `CCCN1CCC=C(c2ccc(Nc3nc(Nc4ccccc4C(N)=O)c4cc[nH]c4n3)c(C)c2)C1`, the inhibition is -1.15% in [1]; 8.77% in [2]; 12.7% in [3]; 2.2% in assay [4]; 3.03% in assay [5]; 5% in assay [6]. Moreover, the inhibition in assay [7] is 6.44%; in [8], 6.43%; in [9], 14.2%.

As for `Cc1ccc(NC(=O)c2ccnc(N3CCCC3)c2)cc1-c1ccc(C(=O)NCC2CC2)cc1`, the inhibition in [1] came out at 6.65%; in [2] it was 5.46%; in [3], 8.39%; in assay [4], 1.66%; in assay [5] it was 0.96%; in assay [6], 4.52%. For the same compound, the inhibition is 5.08% in [7], -9.56% in assay [8], -5.63% in assay [9] and -2.61% in assay [10].

In the case of `CNC(=O)c1cncc(/C=C/c2c(Cl)cccc2Cl)c1`, the inhibition is -0.15% in assay [1]; 4.17% in [2]; 11% in assay [3]; 1.59% in assay [4]; 0.88% in assay [5]; 4.45% in [6]. For the same compound, the figures for the inhibition in assay [7], in assay [8] and in [9] were 5.48%, 5.92% and 6.55%, respectively.

In the case of `COc1ccc(-c2ccncc2)cc1C(N)=O`, the inhibition is -5.1% in [1]; 4.54% in [2]; 10% in assay [3]; 2.37% in [4]; 3.02% in [5]; 5.3% in [6]. Besides, the inhibition is 10.3% in assay [7], 5.08% in assay [8], 8.05% in [9] and -8.8% in assay [10].

Take `CCc1cccc(NC(=O)Nc2ccc(Oc3ccc4nc(NC(=O)OC)[nH]c4c3)cc2)c1`: the inhibition in [1] is 2.74%; in assay [2] it was 1.22%; in assay [3], 2.79%; in [4], 0.53%; in [5], 0.26%; in [6] it was 0.88%. Also, the inhibition in assay [7] is 2.93%; in [8], 8.59%; in [9], -2.14%; in [10], 15.4%.

Take `N#Cc1c(NC(=O)c2cccc3ccccc23)sc2c1CCCC2`: the inhibition came out at 1.23% in [1]; 5.02% in assay [2]; 3.74% in assay [3]; 0.12% in [4]; 1.16% in assay [5]; 2.52% in assay [6]. Besides, the inhibition in assay [7] was 3.41%; in assay [8], -2.18%; in assay [9], -9.6%; in [10], 7.76%.

In the case of `CCn1c(-c2nonc2N)nc2cnc(Oc3cccc(NC(=O)c4ccc(OCCN5CCOCC5)cc4)c3)cc21`, the inhibition in assay [1] was 2.57%; in assay [2] it was 3.65%; in assay [3], 5.84%; in assay [4] it was -0.41%; in assay [5], 0.34%; in [6], -3.22%. Moreover, the inhibition was 2.69% in [7], 1.02% in assay [8], -0.29% in assay [9] and -6.86% in [10].

Consider `COc1cc2ncn(-c3cc(OCc4ccccc4Cl)c(C(N)=O)s3)c2cc1OC`, for which the inhibition was -3.28% in assay [1]; 3.48% in assay [2]; 1.43% in assay [3]; -1.4% in assay [4]; -1.31% in assay [5]; -3.29% in assay [6]. Besides, the inhibition was 1.37% in assay [7], -3.38% in [8], 0.31% in [9] and -7.38% in assay [10].

Turning to `Cc1nnc(-c2ccc(C)c(-c3ccc(C(=O)Nc4cccc(C#N)c4)cc3)c2)o1`, the inhibition in assay [1] was -0.56%; in assay [2] it was 5.8%; in [3], 1.41%; in assay [4], 0.71%; in [5], 0.48%; in assay [6] it was 2.48%. In addition, the inhibition is 2.15% in [7], 0.22% in assay [8], -1.12% in assay [9] and -9.89% in assay [10].

In the case of `Nc1ncnc2occ(-c3ccc(NC(=O)Nc4cccc(C(F)(F)F)c4)cc3)c12`, the inhibition in assay [1] was -4.13%; in assay [2], 6.38%; in [3], 5.2%; in assay [4], 1.77%; in assay [5], 1.5%; in assay [6], 6.37%. For the same compound, the inhibition in assay [7] was 5.54%; in assay [8] it was 2.15%; in [9], 3.35%; in [10], -0.62%.

`NS(=O)(=O)c1ccc(N/N=C2\C(=O)Nc3ccc(C(=O)NCCc4c[nH]cn4)cc32)cc1`: the inhibition in [1] turned out to be 6.15%; in assay [2], 3.1%; in assay [3], 7.85%; in assay [4], 1.34%; in [5], 3.15%; in assay [6] it was 4.63%. For the same compound, the inhibition in [7] stood at 6.49%; in [8] it was 2.86%; in [9], 3.33%; in [10] it was 10.1%.

With `CCn1c(-c2nonc2N)nc2c(C#CC(C)(C)O)nc(CN3CCCC3)cc21`, the inhibition in assay [1] is 7.65%; in assay [2] it was 0.14%; in assay [3], 2.33%; in assay [4], -2.93%; in [5] it was -0.92%; in assay [6], -0.82%. The inhibition in assay [7] was 0.31%; in assay [8] it was -4.5%; in assay [9], -1.51%; in assay [10], 10.8%.

In the case of `CS(=O)(=O)Nc1ccc(N/C=C2\C(=O)Nc3ccccc32)cc1`, the inhibition in assay [1] is -0.36%; in [2], -4.5%; in assay [3], -3.06%; in assay [4], -1.89%; in assay [5] it was -3.37%; in assay [6] it was -3.72%. In addition, the inhibition is -2.59% in [7], -2.35% in [8], 0.84% in assay [9] and -9.71% in assay [10].

With `COc1cc2ncn(-c3cc(O[C@@H](C)c4ccccc4Cl)c(C(N)=O)s3)c2cc1OC`, the inhibition in [1] is -7.1%; in assay [2] it was 7.98%; in [3], 9.51%; in [4], 1.89%; in [5] it was 2.93%; in assay [6], 5.16%. For the same compound, the inhibition in assay [7] is 5.27%; in assay [8] it was 2.62%; in assay [9], 4.73%; in [10] it was -0.86%.
